Experiment [1] in a line: NCI Yeast Anticancer Drug Screen. Data for the rad50 strain (AID 155).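 Note: 0% = growth of vehicle-only cultures of the same strain.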 Particulars: S. cerevisiae rad50 strain growth inhibition, hits give high values. The method in brief:
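Growth of the mutant yeast was measured after compound exposure and referenced to vehicle-treated cultures.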

Experiment [2] can be described thus: NCI Yeast Anticancer Drug Screen. Data for the mec2-1 strain (AID 157). Particulars: S. cerevisiae mec2-1 strain, hits give high values. Summed up: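 Readout is yeast growth inhibition, normalised to vehicle-treated controls, in the mec2-1 strain exposed to compound.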
Experiment [3] is described as follows: NCI Yeast Anticancer Drug Screen. Data for the sgs1 mgt1 strain (AID 161).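 Note: 0% = growth of cultures given vehicle only.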 Particulars: S. cerevisiae sgs1 mgt1 strain, hits give high values. The method in brief: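 Yeast cells carrying a defined DNA-repair defect were exposed to test compounds. Growth inhibition was measured relative to vehicle-treated controls.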
Experiment [4] can be described thus: NCI Yeast Anticancer Drug Screen. Data for the cln2 rad14 strain (AID 165).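 Note: 0% = growth equal to vehicle treated cultures.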 Particulars: S. cerevisiae cln2 rad14 strain, hits give high values. Summed up:
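Relative to vehicle controls, growth inhibition of compound-treated cln2 rad14 yeast was recorded.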

A short description of experiment [5]: NCI Yeast Anticancer Drug Screen. Data for the bub3 strain (AID 167). Particulars: S. cerevisiae bub3 mutant strain, hits give high values. Summed up:
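Whole-cell yeast assay. The mutant strain was incubated with compounds, and growth inhibition was determined by comparison with vehicle-treated cells.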

A short description of experiment [6]: NCI Yeast Anticancer Drug Screen. Data for the mlh1 rad18 strain (AID 175). The note with it: S. cerevisiae mlh1 rad18 strain growth inhibition, hits give high values. Summed up: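 Test agents were incubated with a yeast strain of defined genotype (DNA damage repair defect). Inhibition of growth was derived by comparison with vehicle-exposed cultures.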
The mark [7] stands for this setting: at 5.0 µM (retest, dose inferred, filed as 0.5).
Where [8] appears, read: at 50.0 µM (retest, dose inferred, filed as 5.0).

Molecules are shown by their SMILES. This is part of a sample that, as a whole, favours compounds with a hit. Of some 79,000 tested, about 15% had one in any assay. Values without a mark were called inactive. The source made the active and inactive calls. Cut-off read from the data, not from the text of the source: active = growth inhibition above about 70%; inactive = the rest.

Consider `CSS(C)(=O)=O`, for which the growth inhibition in experiment [1] (setting [7]) is 59%; in experiment [1] (setting [8]), 98% (active); in experiment [2] (setting [7]), 6%; in experiment [2] (setting [8]) it was 99% (active); in experiment [3] (setting [7]) it was 10%; in experiment [3] (setting [8]), 99% (active). For the same compound, the growth inhibition in experiment [4] (setting [7]) was -4%; in experiment [4] (setting [8]) it was 98% (active); in experiment [5] (setting [7]), -1%; in experiment [5] (setting [8]) it was 99% (active); in experiment [6] (setting [7]), 3%; in experiment [6] (setting [8]), 95% (active).
In the case of `CCOC(=O)C(NC(C)=O)C(=O)c1ccccc1` (stereo not drawn), the growth inhibition in experiment [1] (setting [7]) was -3%; in experiment [1] (setting [8]) it was 6%; in experiment [2] (setting [7]) it was -3%; in experiment [2] (setting [8]), -4%; in experiment [3] (setting [7]) it was 0%; in experiment [3] (setting [8]), -1%. The growth inhibition in experiment [4] (setting [7]) is 11%; in experiment [4] (setting [8]), -4%; in experiment [5] (setting [7]), 2%; in experiment [5] (setting [8]), -1%; in experiment [6] (setting [7]), -35%; in experiment [6] (setting [8]), -6%.
`CC(C)(C)c1cc([N+](=O)[O-])c(O)c([N+](=O)[O-])c1`: the growth inhibition in experiment [1] (setting [7]) is 36%; in experiment [1] (setting [8]), 89% (active); in experiment [2] (setting [7]), 11%; in experiment [2] (setting [8]), 54%; in experiment [3] (setting [7]), 15%; in experiment [3] (setting [8]), 74% (active). The growth inhibition in experiment [4] (setting [7]) is 22%; in experiment [4] (setting [8]), 46%; in experiment [5] (setting [7]) it was 18%; in experiment [5] (setting [8]) it was 74% (active); in experiment [6] (setting [7]) it was 2%; in experiment [6] (setting [8]), 81% (active).
In the case of `CCC(=O)c1ccc([N+](=O)[O-])o1`, the growth inhibition in experiment [1] (setting [7]) is 12%; in experiment [1] (setting [8]) it was 97% (active); in experiment [2] (setting [7]), 5%; in experiment [2] (setting [8]), 99% (active); in experiment [3] (setting [7]) it was 13%; in experiment [3] (setting [8]), 100% (active). For the same compound, the growth inhibition is -6% in experiment [4] (setting [7]); 99% (active) in experiment [4] (setting [8]); 13% in experiment [5] (setting [7]); 100% (active) in experiment [5] (setting [8]); 3% in experiment [6] (setting [7]); 98% (active) in experiment [6] (setting [8]).
As to `Clc1ccc(-n2ncc3c(Cl)nc(Cl)nc32)cc1`, the growth inhibition was 98% (active) in experiment [1] (setting [7]); 99% (active) in experiment [1] (setting [8]); 99% (active) in experiment [2] (setting [7]); 99% (active) in experiment [2] (setting [8]); 100% (active) in experiment [3] (setting [7]); 99% (active) in experiment [3] (setting [8]). Moreover, the growth inhibition in experiment [4] (setting [7]) was 97% (active); in experiment [4] (setting [8]), 98% (active); in experiment [5] (setting [7]), 99% (active); in experiment [5] (setting [8]), 99% (active); in experiment [6] (setting [7]) it was 99% (active); in experiment [6] (setting [8]), 99% (active).
Consider `NCCN1C(=O)CNC1=S`, for which the growth inhibition in experiment [1] (setting [7]) was -23%; in experiment [1] (setting [8]) it was 30%; in experiment [2] (setting [7]) it was -1%; in experiment [2] (setting [8]) it was -4%; in experiment [3] (setting [7]), 3%; in experiment [3] (setting [8]), 3%. In addition, the growth inhibition in experiment [4] (setting [7]) was 0%; in experiment [4] (setting [8]), -3%; in experiment [5] (setting [7]), -1%; in experiment [5] (setting [8]), -5%; in experiment [6] (setting [7]) it was 10%; in experiment [6] (setting [8]), 17%.
As to `[O-][n+]1cccc2cccc(O)c21`, the growth inhibition in experiment [1] (setting [7]) was 2%; in experiment [1] (setting [8]) it was 61%; in experiment [2] (setting [7]), -1%; in experiment [2] (setting [8]), 16%; in experiment [3] (setting [7]), 1%; in experiment [3] (setting [8]), 48%. The growth inhibition in experiment [4] (setting [7]) is -3%; in experiment [4] (setting [8]), 2%; in experiment [5] (setting [7]) it was 1%; in experiment [5] (setting [8]), 20%; in experiment [6] (setting [7]) it was -12%; in experiment [6] (setting [8]), 49%.
In the case of `CCCCNC(=O)C(C)O` (stereo not drawn), the growth inhibition in experiment [1] (setting [7]) was 5%; in experiment [1] (setting [8]) it was 23%; in experiment [2] (setting [7]), 0%; in experiment [2] (setting [8]), 3%; in experiment [3] (setting [7]), 0%; in experiment [3] (setting [8]) it was 4%. For the same compound, the growth inhibition in experiment [4] (setting [7]) is 5%; in experiment [4] (setting [8]), 0%; in experiment [5] (setting [7]) it was 1%; in experiment [5] (setting [8]) it was -2%; in experiment [6] (setting [7]), 3%; in experiment [6] (setting [8]), 8%.
For `O=C1C=CC(=O)C2=C1CC=CC2`, the growth inhibition in experiment [1] (setting [7]) was -12%; in experiment [1] (setting [8]), 99% (active); in experiment [2] (setting [7]), -2%; in experiment [2] (setting [8]), 99% (active); in experiment [3] (setting [7]), 29%; in experiment [3] (setting [8]) it was 100% (active). Moreover, the growth inhibition in experiment [4] (setting [7]) is -6%; in experiment [4] (setting [8]), 75% (active); in experiment [5] (setting [7]), 26%; in experiment [5] (setting [8]), 100% (active); in experiment [6] (setting [7]) it was 48%; in experiment [6] (setting [8]), 97% (active).
For the compound `O=C(O)c1ccc(-c2ccccc2)cc1`, the growth inhibition in experiment [1] (setting [7]) was 12%; in experiment [1] (setting [8]), 80% (active); in experiment [2] (setting [7]), 0%; in experiment [2] (setting [8]), 38%; in experiment [3] (setting [7]), 12%; in experiment [3] (setting [8]), 69%. The growth inhibition was -1% in experiment [4] (setting [7]); 39% in experiment [4] (setting [8]); -1% in experiment [5] (setting [7]); 42% in experiment [5] (setting [8]); -1% in experiment [6] (setting [7]); 47% in experiment [6] (setting [8]).
Consider `CC(O)C(=O)NCCc1ccccc1` (stereo not drawn), for which the growth inhibition in experiment [1] (setting [7]) was 8%; in experiment [1] (setting [8]), 4%; in experiment [2] (setting [7]) it was -3%; in experiment [2] (setting [8]), -2%; in experiment [3] (setting [7]), -1%; in experiment [3] (setting [8]), 1%. Besides, the growth inhibition is 2% in experiment [4] (setting [7]); 3% in experiment [4] (setting [8]); -1% in experiment [5] (setting [7]); -2% in experiment [5] (setting [8]); 4% in experiment [6] (setting [7]); 10% in experiment [6] (setting [8]).
On to `O=Cc1ccc(O)c(O)c1O`, for which the growth inhibition in experiment [1] (setting [7]) is -7%; in experiment [1] (setting [8]), 66%; in experiment [2] (setting [7]), -3%; in experiment [2] (setting [8]), 54%; in experiment [3] (setting [7]) it was -6%; in experiment [3] (setting [8]), 35%. For the same compound, the growth inhibition is 0% in experiment [4] (setting [7]); 36% in experiment [4] (setting [8]); 9% in experiment [5] (setting [7]); 73% (active) in experiment [5] (setting [8]); -30% in experiment [6] (setting [7]); 86% (active) in experiment [6] (setting [8]).
Regarding `CCSC(=O)c1ccc([N+](=O)[O-])o1`, the growth inhibition was 20% in experiment [1] (setting [7]); 99% (active) in experiment [1] (setting [8]); 6% in experiment [2] (setting [7]); 100% (active) in experiment [2] (setting [8]); 31% in experiment [3] (setting [7]); 100% (active) in experiment [3] (setting [8]). For the same compound, the growth inhibition is 9% in experiment [4] (setting [7]); 99% (active) in experiment [4] (setting [8]); 13% in experiment [5] (setting [7]); 100% (active) in experiment [5] (setting [8]); -9% in experiment [6] (setting [7]); 99% (active) in experiment [6] (setting [8]).
With `O=C(CBr)C(Br)C(Br)c1ccccc1` (stereo not drawn), the growth inhibition in experiment [1] (setting [7]) is 98% (active); in experiment [1] (setting [8]), 99% (active); in experiment [2] (setting [7]), 99% (active); in experiment [2] (setting [8]), 100% (active); in experiment [3] (setting [7]), 100% (active); in experiment [3] (setting [8]), 98% (active). Besides, the growth inhibition was 99% (active) in experiment [4] (setting [7]); 99% (active) in experiment [4] (setting [8]); 100% (active) in experiment [5] (setting [7]); 100% (active) in experiment [5] (setting [8]); 92% (active) in experiment [6] (setting [7]); 99% (active) in experiment [6] (setting [8]).

The record behind these values is PubChem BioAssay (NCI).
